Drawing on PubChem BioAssay (Tox21), this text covers Potency for 15 molecules.

The nature of test [1]: qHTS assay to identify small molecule antagonists of the glucocorticoid receptor (GR) signaling pathway - cell viability counter screen (AID 720693). Note: nearly all actives have a fitted effect of over 55% in size. Note: potency is the fitted concentration of half-maximal effect.
Test [2] can be described thus: qHTS assay for identifying genotoxic compounds that show differential cytotoxicity against isogenic chicken DT40 cell lines with known DNA damage response pathways - wild type cell line (AID 743012). Note: nearly all actives have a fitted effect of over 60% in size. Note: potency is the fitted concentration of half-maximal effect. The method in brief:
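Viability of DNA repair-proficient chicken DT40 cells was assessed by CellTiter-Glo luminescence following 40 h compound exposure at 37 C/5% CO2.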

Test [3] is described as follows: qHTS assay for identifying genotoxic compounds that show differential cytotoxicity against isogenic chicken DT40 cell lines with known DNA damage response pathways - Rev3 mutant cell line (AID 743014). Note: nearly all actives have a fitted effect of over 55% in size. Note: potency is the fitted concentration of half-maximal effect.
A short description of test [4]: qHTS assay for identifying genotoxic compounds that show differential cytotoxicity against isogenic chicken DT40 cell lines with known DNA damage response pathways - Rad54/Ku70 mutant cell line (AID 743015). Note: nearly all actives have a fitted effect of over 60% in size. Note: potency is the fitted concentration of half-maximal effect.
A short description of test [5]: qHTS assay to identify small molecule antagonists of the androgen receptor (AR) signaling pathway using the MDA cell line - cell viability counter screen (AID 743041; note: nearly all actives have a fitted effect of over 45% in size; note: potency is the fitted concentration of half-maximal effect). The method in brief: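 In this qHTS counter assay, fluorescence intensity after CellTiter-Fluor addition indicated viability of MDA-kb2 AR-luc cells given compounds and R1881 for 16 h at 37C.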
Test [6] can be described thus: qHTS assay to identify small molecule antagonists of the thyroid receptor (TR) signaling pathway - cell viability counter screen (AID 743064). Note: nearly all actives have a fitted effect of over 50% in size. Note: potency is the fitted concentration of half-maximal effect. The method in brief:
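Plate GH3.TRE-Luc cells; incubate 4 h at 37 °C; add compound, then T3 to 1 nM final; incubate 23.5 h; add CellTiter-Fluor; incubate 30 min at 37 °C, 5% CO2; read fluorescence.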

Test [7] can be described thus: qHTS assay to identify small molecule antagonists of the thyroid receptor (TR) signaling pathway (AID 743065). Note: nearly all actives have a fitted effect of over 55% in size. Note: potency is the fitted concentration of half-maximal effect. The method in brief: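 GH3.TRE-Luc rat pituitary cells carrying two TR response elements driving luciferase were plated for 4 h, given compound plus 1 nM T3 (final), and incubated 23.5 h at 37 C. ONE-Glo luminescence measured reporter inhibition; CellTiter-Fluor fluorescence tracked cytotoxicity.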

The test system of test [8] is thyroid hormone receptor (rat, GH3 cells). Description: qHTS assay to identify small molecule agonists of the thyroid receptor (TR) signaling pathway (AID 743066; calls by dose curve).
The target in test [9] is Estrogen receptor (Homo sapiens) (UniProt P03372). Description: qHTS assay to identify small molecule antagonists of the estrogen receptor alpha (ER-alpha) signaling pathway (AID 743069; active = well fitted curve in the direction sought with a large enough effect in the signal ratio in the repeat runs, not every such curve was filed as active; inconclusive = weak or mixed curves, or effect the other way; inactive = no such curve, though single readings can be large or run the other way; the % refers to the signal ratio; note: potency is the fitted concentration of half-maximal effect). The method in brief:
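A 17beta-estradiol challenge was applied right after compound transfer to ER-alpha-UAS-bla HEK293 cells previously kept in charcoal-stripped serum. Plates stood 18 hr at 37C and 5% CO2; fluorescence was read following 2 hr FRET substrate loading at room temperature.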

Test [10] can be described thus: qHTS assay to identify small molecule antagonists of the estrogen receptor alpha (ER-alpha) signaling pathway - cell viability counter screen (AID 743074; calls by dose curve;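 note: HEK293 cells carrying ER-alpha-UAS-bla reporter stimulated with 17beta-estradiol; nearly all actives have a fitted effect of over 45% in size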; note: potency is the fitted concentration of half-maximal effect).
Test [11] has as its target Estrogen receptor (Homo sapiens) (UniProt P03372). As to the kind of experiment: qHTS assay to identify small molecule agonists of the estrogen receptor alpha (ER-alpha) signaling pathway (AID 743075; calls by dose curve;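 note: HEK293 GripTite cells with ER-alpha and UAS-driven beta-lactamase reporter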; note: potency is the fitted concentration of half-maximal effect).
Test [12] has the same target. Description: qHTS assay to identify small molecule agonists of the estrogen receptor alpha (ER-alpha) signaling pathway using the BG1 cell line (AID 743079). Note: nearly all actives have a fitted effect of over 20% in size. Note: potency is the fitted concentration of half-maximal effect.
Test [13] can be described thus: qHTS assay to identify small molecule antagonists of the estrogen receptor alpha (ER-alpha) signaling pathway using the BG1 cell line (AID 743080; calls by dose curve; note: series mostly up to about 70 µM; nearly all actives have a fitted effect of over 25% in size). The method in brief: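 Antagonist mode: compounds in DMSO were pinned onto BG1-Luc-4E2 cells alongside 17beta-estradiol agonist, incubated 21.5 h, and ERE-driven luciferase measured with ONE-Glo. Cytotoxicity was multiplexed using CellTiter-Fluor fluorescence.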

A short description of test [14]: qHTS assay to identify small molecule antagonists of the estrogen receptor alpha (ER-alpha) signaling pathway using the BG1 cell line - cell viability counter screen (AID 743081).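 Note: compound given together with 17beta-estradiol as the ER stimulus; nearly all actives have a fitted effect of over 45% in size.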 Note: potency is the fitted concentration of half-maximal effect.
Another test concerns the target Aromatase (Homo sapiens) (UniProt P11511). As to the kind of experiment: qHTS assay to identify aromatase inhibitors (AID 743083). Note: nearly all actives have a fitted effect of over 55% in size. Note: potency is the fitted concentration of half-maximal effect.
Test [15] deals with Androgen receptor (Homo sapiens) (UniProt P10275). Description: qHTS assay to identify small molecule agonists of the androgen receptor (AR) signaling pathway using the MDA cell line (AID 743040; note: nearly all actives have a fitted effect of over 20% in size). The method in brief: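 Cell-based luciferase reporter: MDA-kb2, MMTV promoter (AR + GR response elements). 16 h compound exposure at 37C; ONE-Glo, 30 min RT, luminescence.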
Androgen receptor (Homo sapiens), sequence (P10275 whole entry, looked up): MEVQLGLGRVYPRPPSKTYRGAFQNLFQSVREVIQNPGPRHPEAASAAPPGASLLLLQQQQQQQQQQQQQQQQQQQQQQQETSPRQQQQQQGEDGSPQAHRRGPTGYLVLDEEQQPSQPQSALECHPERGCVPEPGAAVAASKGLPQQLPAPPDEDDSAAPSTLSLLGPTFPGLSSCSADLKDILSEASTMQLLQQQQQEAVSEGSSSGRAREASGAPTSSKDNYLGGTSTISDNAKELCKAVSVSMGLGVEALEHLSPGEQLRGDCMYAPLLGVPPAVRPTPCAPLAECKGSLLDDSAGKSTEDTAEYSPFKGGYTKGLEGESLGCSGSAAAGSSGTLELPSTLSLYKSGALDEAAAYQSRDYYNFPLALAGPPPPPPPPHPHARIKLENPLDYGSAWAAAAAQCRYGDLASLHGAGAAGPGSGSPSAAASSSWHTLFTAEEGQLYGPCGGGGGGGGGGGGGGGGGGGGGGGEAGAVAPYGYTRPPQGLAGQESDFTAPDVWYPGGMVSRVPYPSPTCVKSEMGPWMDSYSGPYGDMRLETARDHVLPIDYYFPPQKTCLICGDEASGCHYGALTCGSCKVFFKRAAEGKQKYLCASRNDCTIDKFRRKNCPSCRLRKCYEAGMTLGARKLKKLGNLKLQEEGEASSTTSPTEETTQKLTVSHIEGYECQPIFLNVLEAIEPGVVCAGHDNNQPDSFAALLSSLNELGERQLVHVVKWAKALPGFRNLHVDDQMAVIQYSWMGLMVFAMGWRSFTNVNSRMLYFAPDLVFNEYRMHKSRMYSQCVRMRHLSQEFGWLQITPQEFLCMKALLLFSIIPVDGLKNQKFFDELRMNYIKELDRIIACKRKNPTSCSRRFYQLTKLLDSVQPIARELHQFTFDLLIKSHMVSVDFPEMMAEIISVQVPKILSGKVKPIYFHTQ
Test [16] has the same target. Description: qHTS assay to identify small molecule antagonists of the androgen receptor (AR) signaling pathway using the MDA cell line (AID 743042; note: nearly all actives have a fitted effect of over 55% in size; note: potency is the fitted concentration of half-maximal effect). The method in brief:
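MDA-kb2 cells (human breast carcinoma, stably carrying an MMTV-luciferase reporter responsive to AR and GR) were plated at 3,000 cells/well and preincubated 5 hr at 37C, then given compound plus R1881 agonist for 16 h. ONE-Glo luminescence was read.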

Test [17] is described as follows: qHTS assay to identify small molecule antagonists of the androgen receptor (AR) signaling pathway - cell viability counter screen (AID 743033; note: nearly all actives have a fitted effect of over 45% in size).
Test [18] concerns the target Androgen receptor (Homo sapiens) (UniProt P10275). Description: qHTS assay to identify small molecule agonists of the androgen receptor (AR) signaling pathway (AID 743036; active = well fitted activation curve with a large enough effect in the signal ratio in the repeat runs, with a control signal flat, not every such curve was filed as active; inconclusive = weak or mixed curves, or effect the other way; inactive = no such curve, though single readings can be large or run the other way; the % refers to the signal ratio). The method in brief: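 Reporter line: GeneBLAzer AR-UAS-bla-GripTite (HEK293). Steps: plate cells, 4 h rest, add compounds, 16 h at 37C, add LiveBLAzer B/G substrate, 2 h at RT, read fluorescence.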

Test [19] shares this target. As to the kind of experiment: qHTS assay to identify small molecule antagonists of the androgen receptor (AR) signaling pathway (AID 743035; active = well fitted inhibition curve with a large enough effect in the signal ratio in the repeat runs, not every such curve was filed as active; inconclusive = weak or mixed curves, or effect the other way; inactive = no such curve, though single readings can be large or run the other way; the % refers to the signal ratio; note: potency is the fitted concentration of half-maximal effect). The method in brief:
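Reporter HEK293 cells were exposed to compounds and R1881 overnight (16 h, 37C); beta-lactamase activity was then quantified by FRET fluorescence.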

Each structure is given as a SMILES string. Values joined by “and” are separate entries in the source; they are usually repeats but may differ in a detail not shown here. Equal entries are not always repeated. Active and inactive are the calls of the source. Unless noted, calls come from the whole dose curve; as a rule, active = well fitted curve in the direction sought with a large enough effect in the repeat runs; inconclusive = weak or mixed curves; inactive = no such curve, though single readings can be large; an effect the other way counts as inactive or inconclusive.

Aromatase (Homo sapiens), sequence (P11511 whole entry, looked up): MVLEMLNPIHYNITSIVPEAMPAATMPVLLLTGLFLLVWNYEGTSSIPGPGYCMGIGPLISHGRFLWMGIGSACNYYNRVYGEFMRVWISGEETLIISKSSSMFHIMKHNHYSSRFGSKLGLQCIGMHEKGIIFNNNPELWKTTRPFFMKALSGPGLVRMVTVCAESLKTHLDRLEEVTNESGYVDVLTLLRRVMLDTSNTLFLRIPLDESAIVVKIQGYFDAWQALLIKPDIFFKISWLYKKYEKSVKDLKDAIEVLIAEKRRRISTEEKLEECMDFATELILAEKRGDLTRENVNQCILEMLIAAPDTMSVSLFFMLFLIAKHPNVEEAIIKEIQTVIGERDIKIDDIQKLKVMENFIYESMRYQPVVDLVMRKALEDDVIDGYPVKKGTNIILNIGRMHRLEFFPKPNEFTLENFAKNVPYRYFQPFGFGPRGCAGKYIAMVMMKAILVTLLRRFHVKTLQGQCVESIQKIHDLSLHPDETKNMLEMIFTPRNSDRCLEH
Estrogen receptor (Homo sapiens), sequence (P03372 whole entry, looked up): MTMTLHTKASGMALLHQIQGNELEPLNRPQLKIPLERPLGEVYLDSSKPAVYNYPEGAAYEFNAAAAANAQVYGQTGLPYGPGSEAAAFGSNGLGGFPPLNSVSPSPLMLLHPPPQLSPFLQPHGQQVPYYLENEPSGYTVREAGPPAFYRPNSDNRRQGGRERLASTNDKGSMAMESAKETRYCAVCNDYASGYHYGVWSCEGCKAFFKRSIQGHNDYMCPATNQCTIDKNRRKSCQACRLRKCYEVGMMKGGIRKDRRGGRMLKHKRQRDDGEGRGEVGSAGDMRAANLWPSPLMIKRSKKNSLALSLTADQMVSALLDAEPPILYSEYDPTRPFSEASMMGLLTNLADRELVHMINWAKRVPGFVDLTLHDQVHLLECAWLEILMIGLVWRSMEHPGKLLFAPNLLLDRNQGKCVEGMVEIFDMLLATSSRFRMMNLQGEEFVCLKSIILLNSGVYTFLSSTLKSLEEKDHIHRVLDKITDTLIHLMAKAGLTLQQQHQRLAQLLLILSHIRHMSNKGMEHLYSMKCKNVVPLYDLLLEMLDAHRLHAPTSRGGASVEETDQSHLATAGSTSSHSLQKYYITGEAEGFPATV

For the molecule `O=C(Cn1cnnn1)N[C@@H]1C(=O)N2C(C(=O)O)=C(CSc3nncs3)CS[C@H]12`, the Potency entry in test [1], in test [2], in test [3], in [4], in [5] and in test [6] was “inactive” in each case. For the same molecule, the Potency entry in test [7], in test [8], in [9], in [10], in test [11] and in [12] was “inactive” each time. Also, the Potency entry (in test [13]; in [14]; in the test with Aromatase (Homo sapiens)) was “inactive” each time.

As to `CC(=O)[C@]1(O)Cc2c(O)c3c(c(O)c2[C@@H](O[C@H]2C[C@H](N)[C@H](O)[C@H](C)O2)C1)C(=O)c1ccccc1C3=O`, the Potency in [1] was 3.01 µM (active); in test [2], 0.0211 µM (active); in test [3], 0.0211 µM (active); in [4], 0.0033 µM (active); in [5], 15 µM (active); in test [16] it was 0.422 µM (active). The Potency in test [6] is 0.119 µM (active); in [7] it was 0.119 µM (active); in [9], 4.77 µM [inconclusive] (active); in test [11], 3.38 µM [inconclusive] (active); in test [14], 3.35 µM (active); with Aromatase (Homo sapiens), 3.35 µM (active). Also, in test [15], the Potency entry was “inactive”.

Turning to `O=C(CCN1CCC(c2ccccc2)C1)c1ccc2c(c1)OCCO2` (stereo unspecified), the Potency entry in test [1], in [17], in test [9], in test [10], in test [11] and in test [12] was “inactive” throughout. Further, the Potency result in [13] and in [14] was “inactive” throughout. Further, the Potency in test [2] was 2.66 µM (active); in test [3], 4.73 µM (active); in test [4] it was 4.22 µM (active); in test [5], 29.8 µM (active); in test [7], 26.6 µM (active).

As to `CCOc1ccc([N+](=O)[O-])cc1`, the Potency was 35.2 µM (active) in test [1]; 62 µM (active) in [2]; 31.1 µM (active) in test [3]; 43.9 µM (active) in test [4]; 31.1 µM (active) in test [7]; 55.8 µM [inconclusive] (active) in [9]. For the same molecule, the values for the Potency (in test [11]; in test [12]; with Aromatase (Homo sapiens)) were 6.26 µM [inconclusive] (active), 1.96 µM (active) and 27.7 µM (active), respectively. The Potency result in [17] and in test [8] was “inactive” in each case.

For `CCCCCCCCCCCCCCCCCCNC(=O)OC1CCN(C(=O)OC[C@H](COC(=O)N(Cc2cccc[n+]2CC)C(=O)c2ccccc2OC)OC)CC1`, the Potency in test [1] was 16.9 µM (active); in test [2], 5.31 µM (active); in test [3] it was 6.68 µM (active); in [4], 5.96 µM (active); in [5] it was 23.7 µM (active); in test [16], 13.3 µM (active). Also, the Potency in test [6] is 15 µM (active); in [7], 13.3 µM (active); in test [10] it was 23.9 µM (active); in the test with Aromatase (Homo sapiens), 21.1 µM (active). Moreover, the Potency result in test [15] and in test [11] was “inactive” throughout.

Turning to `C[N+]1(CCCCC[N+]2(C)CCCC2)CCCC1`, the Potency result in [1], in test [2], in [3], in test [4], in [18] and in [15] was “inactive” each time. In addition, the Potency entry in [5], in test [16], in test [6], in [7], in test [8] and in [9] was “inactive” in each case. Moreover, the Potency result (in test [10]; in test [11]; in test [12]; in [13]; in test [14]; with Aromatase (Homo sapiens)) was “inactive” each time.

For `CCOc1ccc(S(=O)(=O)O)c2cccnc12`, the Potency result in test [1], in [2], in [3], in [4], in test [17] and in [5] was “inactive” each time. The Potency entry in test [7], in test [8], in test [9], in test [10], in test [13] and in test [14] was “inactive” throughout. For the same molecule, the Potency entry in the test with Aromatase (Homo sapiens) is “inactive”. Moreover, the Potency was 23.9 µM [inconclusive] (active) in test [11] and 6.68 µM (active) in [12].

Take `COc1cccc2c1[C@@H]1CN(CCCCn3c(=O)[nH]c4c(sc5ncc(-c6ccccc6)nc54)c3=O)C[C@@H]1CO2`: the Potency result in test [1], in test [15] and in test [11] was “inactive” throughout. Moreover, the Potency in test [2] was 13.3 µM (active); in test [3], 18.8 µM (active); in test [4], 11.9 µM (active); in test [16], 29.8 µM (active); in test [6] it was 11.9 µM (active); in test [7] it was 10.6 µM (active).

In the case of `Cc1cc(CC(C)CC(C)(C)C)n(O)c(=O)c1` (stereo unspecified) (tested in a mixture with another compound), the Potency in test [1] is 15.1 µM (active); in test [2], 11.9 µM (active); in test [3], 11.9 µM (active); in test [4], 13.3 µM (active); in test [6], 29.8 µM (active); in [7], 21.1 µM (active). Further, in the test with Aromatase (Homo sapiens), the Potency is 13.3 µM (active). In addition, the Potency entry in [17] and in test [14] was “inactive” throughout.

For `CNC(=O)OCc1cccc(COC(=O)NC)n1`, the Potency result in [1], in test [2], in test [3], in test [4], in test [5] and in [6] was “inactive” in each case. Moreover, the Potency result (in test [7]; in test [8]; in [10]; in test [14]; with Aromatase (Homo sapiens)) was “inactive” in each case.

With `C[S+](C)CCC(N)C(=O)O` (stereo unspecified), the Potency entry in test [1], in [2], in [4], in test [17], in [5] and in test [6] was “inactive” in each case. Moreover, the Potency result in test [7], in test [8], in [9], in test [10], in test [11] and in test [12] was “inactive” throughout. The Potency result (in [13]; in test [14]; with Aromatase (Homo sapiens)) was “inactive” each time.

Turning to `CON=C1C[C@]2(C[C@@H]3C[C@@H](C/C=C(\C)C[C@@H](C)/C=C/C=C4\CO[C@@H]5[C@H](O)C(C)=C[C@@H](C(=O)O3)[C@]45O)O2)O[C@H](/C(C)=C/C(C)C)[C@H]1C`, the Potency in [1] is 7.56 µM (active) and 10.7 µM (active); in test [2] it was 13.3 µM (active) and 16.8 µM (active); in test [4] it was 10.6 µM (active) and 13.3 µM (active); in test [19] it was 7.56 µM (active); in test [6], 5.31 µM (active); in [7], 3.76 µM (active) and 5.31 µM (active). Also, in test [10], the Potency was 6.01 µM (active) and 23.9 µM (active). Further, the Potency entry (in test [17]; in test [5]; in test [16]; with Aromatase (Homo sapiens)) was “inactive” each time.

Take `C=C1C(=C/C=C2\CCC[C@]3(C)[C@@H]([C@H](C)CCCC(C)C)CC[C@@H]23)C[C@@H](O)C[C@@H]1O`: the Potency in test [1] is 21.3 µM (active); in [2], 5.96 µM (active); in test [3] it was 13.3 µM (active); in test [4], 6.68 µM (active). Further, the Potency entry (in [5]; with Aromatase (Homo sapiens)) was “inactive” in each case.

Regarding `NCC1CCC(C(=O)O)CC1` (stereo unspecified), the Potency result in test [1], in test [2], in [3], in [4], in test [5] and in [7] was “inactive” each time. The Potency result in [8], in test [9], in [10], in [11], in test [12] and in test [13] was “inactive” in each case. In addition, the Potency result (in test [14]; with Aromatase (Homo sapiens)) was “inactive” throughout.

`CSCCC(N)C(=O)O` (stereo unspecified): the Potency entry in test [1], in [2], in test [3], in test [4], in [5] and in test [7] was “inactive” throughout. In addition, the Potency result in test [8], in test [9], in [10], in test [11], in test [12] and in [13] was “inactive” each time. The Potency entry (in test [14]; with Aromatase (Homo sapiens)) was “inactive” each time.
